According to PubChem BioAssay (Tox21):
“And” between values parts separate entries of the source, which are not always exact repeats. Identical values can stand only once. Unmarked numbers belong to inactive results. Where a call stands in place of a potency, no number is given. The source made the active and inactive calls. Unless noted, the call rests on the fitted dose curve; in most records, active means well fitted curve in the direction sought with a large enough effect in the repeat runs; inconclusive means weak or mixed curves; inactive means no such curve, though single readings can be large; an effect the other way counts as inactive or inconclusive.

How the values were obtained:
[1] = qHTS assay to identify small molecule antagonists of the glucocorticoid receptor (GR) signaling pathway - cell viability counter screen (AID 720693); further: nearly all actives have a fitted effect of over 55% in size; further: potency means the concentration at half of the fitted maximal effect
[2] = qHTS assay for identifying genotoxic compounds that show differential cytotoxicity against isogenic chicken DT40 cell lines with known DNA damage response pathways - wild type cell line (AID 743012); further: nearly all actives have a fitted effect of over 60% in size; further: potency means the concentration at half of the fitted maximal effect
Outline: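 Quantitative HTS on parental DT40 cells: 40 h compound treatment at 37 C/5% CO2, with viability then determined by CellTiter-Glo luminescence. Values serve as the DNA repair-proficient reference for differential cytotoxicity.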

[3] = qHTS assay for identifying genotoxic compounds that show differential cytotoxicity against isogenic chicken DT40 cell lines with known DNA damage response pathways - Rev3 mutant cell line (AID 743014); further: nearly all actives have a fitted effect of over 55% in size; further: potency means the concentration at half of the fitted maximal effect
[4] = qHTS assay for identifying genotoxic compounds that show differential cytotoxicity against isogenic chicken DT40 cell lines with known DNA damage response pathways - Rad54/Ku70 mutant cell line (AID 743015); further: nearly all actives have a fitted effect of over 60% in size; further: potency means the concentration at half of the fitted maximal effect
[5] = qHTS assay to identify small molecule antagonists of the androgen receptor (AR) signaling pathway - cell viability counter screen (AID 743033; further: nearly all actives have a fitted effect of over 45% in size; further: potency means the concentration at half of the fitted maximal effect)
[6] = target: Androgen receptor (Homo sapiens) (UniProt P10275); experiment: qHTS assay to identify small molecule antagonists of the androgen receptor (AR) signaling pathway (AID 743035; active means well fitted inhibition curve with a large enough effect in the signal ratio in the repeat runs, not every such curve was filed as active; inconclusive means weak or mixed curves, or effect the other way; inactive means no such curve, though single readings can be large or run the other way; the % refers to the signal ratio)
Outline: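 Cell line: GeneBLAzer AR-UAS-bla GripTite (HEK293). Stimulus: R1881 added after compound. Exposure: 16 h, 37C, 5% CO2. Readout: LiveBLAzer B/G FRET fluorescence after 2 h at room temperature.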

[7] = target: Androgen receptor (Homo sapiens) (UniProt P10275); experiment: qHTS assay to identify small molecule agonists of the androgen receptor (AR) signaling pathway (AID 743036; active means well fitted activation curve with a large enough effect in the signal ratio in the repeat runs, with a control signal flat, not every such curve was filed as active; inconclusive means weak or mixed curves, or effect the other way; inactive means no such curve, though single readings can be large or run the other way; the % refers to the signal ratio)
Outline: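 In this Tox21 qHTS, 2,000 HEK293 AR-bla cells per well were incubated with compounds for 16 h at 37C and 5% CO2. Fluorescence intensity was recorded 2 h after adding LiveBLAzer B/G FRET substrate at room temperature.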

[8] = target: Androgen receptor (Homo sapiens) (UniProt P10275); experiment: qHTS assay to identify small molecule agonists of the androgen receptor (AR) signaling pathway using the MDA cell line (AID 743040; further: nearly all actives have a fitted effect of over 20% in size)
Outline: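 Human breast carcinoma MDA-kb2 reporter cells (MMTV-luc, AR/GR elements) were treated for 16 h at 37C in 0% CO2 following a 5 h settling period. Signal was quantified by ONE-Glo luminescence.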

[9] = qHTS assay to identify small molecule antagonists of the androgen receptor (AR) signaling pathway using the MDA cell line - cell viability counter screen (AID 743041; further: nearly all actives have a fitted effect of over 45% in size; further: potency means the concentration at half of the fitted maximal effect)
Outline: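 Same-well cytotoxicity was assessed by CellTiter-Fluor in MDA-kb2 AR-luc cells after 16 h of compound treatment under R1881 agonism.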

[10] = target: Androgen receptor (Homo sapiens) (UniProt P10275); experiment: qHTS assay to identify small molecule antagonists of the androgen receptor (AR) signaling pathway using the MDA cell line (AID 743042; further: nearly all actives have a fitted effect of over 55% in size)
Outline: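 MDA-kb2 breast carcinoma cells carrying MMTV-luciferase (AR/GR responsive) were co-treated with compounds and the agonist R1881 for 16 h at 37C. Inhibition read as ONE-Glo luminescence; CellTiter-Fluor fluorescence measured in parallel for cytotoxicity.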

[11] = qHTS assay to identify small molecule antagonists of the thyroid receptor (TR) signaling pathway - cell viability counter screen (AID 743064); further: nearly all actives have a fitted effect of over 50% in size; further: potency means the concentration at half of the fitted maximal effect
Outline: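 Counter screen for cytotoxicity: compound plus T3 (1 nM final) on GH3.TRE-Luc cells, 23.5 h at 37 °C, then fluorescence viability readout with CellTiter-Fluor.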

[12] = qHTS assay to identify small molecule antagonists of the thyroid receptor (TR) signaling pathway (AID 743065); further: nearly all actives have a fitted effect of over 55% in size; further: potency means the concentration at half of the fitted maximal effect
Outline: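 GH3.TRE-Luc rat pituitary cells (two TREs driving luciferase) were dosed with compound, then stimulated with 1 nM T3 (final) for 23.5 h at 37 C. ONE-Glo luminescence was the read-out, with CellTiter-Fluor fluorescence as the cytotoxicity counter-screen.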

[13] = tested on: thyroid hormone receptor (rat, GH3 cells); experiment: qHTS assay to identify small molecule agonists of the thyroid receptor (TR) signaling pathway (AID 743066; calls by dose curve; further: potency means the concentration at half of the fitted maximal effect)
[14] = target: Estrogen receptor (Homo sapiens) (UniProt P03372); experiment: qHTS assay to identify small molecule antagonists of the estrogen receptor alpha (ER-alpha) signaling pathway (AID 743069; active means well fitted curve in the direction sought with a large enough effect in the signal ratio in the repeat runs, not every such curve was filed as active; inconclusive means weak or mixed curves, or effect the other way; inactive means no such curve, though single readings can be large or run the other way; the % refers to the signal ratio; further: potency means the concentration at half of the fitted maximal effect)
Outline: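 Reporter cells (ER-alpha-bla, HEK293 background) are conditioned overnight in stripped-serum medium (2% charcoal-stripped FBS). Compound and 17beta-estradiol exposure runs 18 hr at 37C, 5% CO2.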

[15] = qHTS assay to identify small molecule antagonists of the estrogen receptor alpha (ER-alpha) signaling pathway - cell viability counter screen (AID 743074; calls by dose curve;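 further: HEK293 cells carrying ER-alpha-UAS-bla reporter stimulated with 17beta-estradiol; nearly all actives have a fitted effect of over 45% in size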)
[16] = target: Estrogen receptor (Homo sapiens) (UniProt P03372); experiment: qHTS assay to identify small molecule agonists of the estrogen receptor alpha (ER-alpha) signaling pathway (AID 743075; calls by dose curve;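 further: HEK293 GripTite cells with ER-alpha and UAS-driven beta-lactamase reporter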)
[17] = target: Estrogen receptor (Homo sapiens) (UniProt P03372); experiment: qHTS assay to identify small molecule agonists of the estrogen receptor alpha (ER-alpha) signaling pathway using the BG1 cell line (AID 743079); further: nearly all actives have a fitted effect of over 20% in size; further: potency means the concentration at half of the fitted maximal effect
[18] = qHTS assay to identify small molecule antagonists of the estrogen receptor alpha (ER-alpha) signaling pathway using the BG1 cell line (AID 743080; calls by dose curve;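 further: BG1 cells stimulated with 17beta-estradiol alongside compound; series mostly up to about 70 µM; nearly all actives have a fitted effect of over 25% in size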)
Outline: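 Readout is ONE-Glo luminescence, taken 30 min at room temperature after reagent addition, preceded by a CellTiter-Fluor viability read; BG1-Luc-4E2 cells had received compound and 17beta-estradiol for 21.5 h at 37 C.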

[19] = qHTS assay to identify small molecule antagonists of the estrogen receptor alpha (ER-alpha) signaling pathway using the BG1 cell line - cell viability counter screen (AID 743081);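 further: compound given together with 17beta-estradiol as the ER stimulus; nearly all actives have a fitted effect of over 45% in size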; further: potency means the concentration at half of the fitted maximal effect
Aromatase (Homo sapiens) = Aromatase (Homo sapiens) (UniProt P11511); experiment: qHTS assay to identify aromatase inhibitors (AID 743083); further: nearly all actives have a fitted effect of over 55% in size; further: potency means the concentration at half of the fitted maximal effect
Aromatase (Homo sapiens), sequence (P11511 whole entry, looked up): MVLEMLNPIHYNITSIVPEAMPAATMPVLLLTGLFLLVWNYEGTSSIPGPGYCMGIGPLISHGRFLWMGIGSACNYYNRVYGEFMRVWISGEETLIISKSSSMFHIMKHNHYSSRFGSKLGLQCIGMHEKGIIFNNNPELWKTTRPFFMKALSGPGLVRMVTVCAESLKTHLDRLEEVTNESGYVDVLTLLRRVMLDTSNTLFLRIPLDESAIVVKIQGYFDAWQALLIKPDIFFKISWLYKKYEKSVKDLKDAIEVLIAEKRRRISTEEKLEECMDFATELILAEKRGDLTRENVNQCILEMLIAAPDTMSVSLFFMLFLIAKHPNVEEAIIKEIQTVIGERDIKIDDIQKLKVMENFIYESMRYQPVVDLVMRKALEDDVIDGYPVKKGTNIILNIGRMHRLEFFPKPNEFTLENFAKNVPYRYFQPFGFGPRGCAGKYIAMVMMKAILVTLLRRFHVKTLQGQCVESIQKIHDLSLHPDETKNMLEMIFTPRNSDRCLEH

Estrogen receptor (Homo sapiens), sequence (P03372 whole entry, looked up): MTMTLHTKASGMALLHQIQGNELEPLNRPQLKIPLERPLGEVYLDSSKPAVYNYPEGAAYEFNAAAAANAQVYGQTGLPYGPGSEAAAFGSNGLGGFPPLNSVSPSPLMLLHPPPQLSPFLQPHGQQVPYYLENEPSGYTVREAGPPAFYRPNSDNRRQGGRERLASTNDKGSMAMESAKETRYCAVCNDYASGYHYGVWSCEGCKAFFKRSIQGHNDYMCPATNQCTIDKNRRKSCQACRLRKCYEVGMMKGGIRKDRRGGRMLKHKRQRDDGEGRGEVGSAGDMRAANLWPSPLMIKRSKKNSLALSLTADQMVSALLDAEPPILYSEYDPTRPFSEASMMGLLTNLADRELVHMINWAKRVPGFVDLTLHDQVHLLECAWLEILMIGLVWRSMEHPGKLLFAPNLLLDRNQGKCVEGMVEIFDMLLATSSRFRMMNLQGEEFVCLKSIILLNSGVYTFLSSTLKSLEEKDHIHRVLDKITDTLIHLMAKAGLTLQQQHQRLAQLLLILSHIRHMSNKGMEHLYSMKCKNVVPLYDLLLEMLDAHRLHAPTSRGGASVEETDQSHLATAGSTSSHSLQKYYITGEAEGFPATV
Androgen receptor (Homo sapiens), sequence (P10275 whole entry, looked up): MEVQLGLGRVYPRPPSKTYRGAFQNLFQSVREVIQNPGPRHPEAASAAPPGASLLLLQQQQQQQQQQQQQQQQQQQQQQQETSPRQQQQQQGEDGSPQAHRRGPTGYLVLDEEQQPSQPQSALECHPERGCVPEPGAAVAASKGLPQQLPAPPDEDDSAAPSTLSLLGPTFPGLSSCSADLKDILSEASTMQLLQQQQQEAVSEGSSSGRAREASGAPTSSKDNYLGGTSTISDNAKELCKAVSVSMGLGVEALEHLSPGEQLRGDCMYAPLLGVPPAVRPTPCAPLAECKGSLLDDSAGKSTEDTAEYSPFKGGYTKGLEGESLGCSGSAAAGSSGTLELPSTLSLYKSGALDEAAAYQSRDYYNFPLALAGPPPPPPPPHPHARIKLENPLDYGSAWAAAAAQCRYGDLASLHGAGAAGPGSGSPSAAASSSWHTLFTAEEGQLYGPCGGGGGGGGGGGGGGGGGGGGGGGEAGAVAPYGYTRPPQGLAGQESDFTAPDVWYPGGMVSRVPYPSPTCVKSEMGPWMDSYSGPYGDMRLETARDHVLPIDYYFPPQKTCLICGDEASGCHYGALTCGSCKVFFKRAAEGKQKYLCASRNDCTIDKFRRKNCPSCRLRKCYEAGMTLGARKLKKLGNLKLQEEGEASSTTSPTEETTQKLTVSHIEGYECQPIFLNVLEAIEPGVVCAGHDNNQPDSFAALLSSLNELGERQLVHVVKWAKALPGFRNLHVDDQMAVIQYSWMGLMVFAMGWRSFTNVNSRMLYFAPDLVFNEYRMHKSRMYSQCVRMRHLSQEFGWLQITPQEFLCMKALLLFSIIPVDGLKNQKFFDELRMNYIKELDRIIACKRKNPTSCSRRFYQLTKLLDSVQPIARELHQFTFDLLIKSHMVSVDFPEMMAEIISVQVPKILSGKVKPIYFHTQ

SMILES | Potency [1] | Potency [2] | Potency [3] | Potency [4] | Potency [5] | Potency [6] | Potency [7] | Potency [8] | Potency [9] | Potency [10] | Potency [11] | Potency [12] | Potency [13] | Potency [14] | Potency [15] | Potency [16] | Potency [17] | Potency [18] | Potency [19] | Potency (Aromatase (Homo sapiens))
CCCn1cnc2c1c(=O)n(CCCCC(C)=O)c(=O)n2C | inactive | inactive | inactive | inactive | inactive | inactive | inactive | inactive | inactive | inactive | inactive | inactive | inactive | inactive | inactive | inactive | inactive | inactive | inactive | inactive
CCO[C@H](Cc1ccc(OCCc2ccc(OS(C)(=O)=O)cc2)cc1)C(=O)O | inactive | inactive | inactive | inactive | inactive | inactive | inactive | inactive | inactive | inactive | inactive | inactive | inactive | inactive |  | inactive | inactive | inactive | inactive | inactive
Cc1[nH]c(C)c(Cl)c(=O)c1Cl | inactive | inactive | inactive | inactive | inactive |  |  |  | inactive |  | inactive | inactive | inactive | inactive | inactive | inactive | inactive | inactive | inactive | inactive
CCCCCCCN | inactive | inactive | inactive | inactive | inactive |  |  |  | inactive |  | inactive | inactive | inactive | inactive | inactive | inactive | inactive | inactive | inactive | inactive
CCOC(=O)c1cccnc1 | inactive | inactive | inactive | inactive | inactive |  |  |  | inactive |  | inactive | inactive | inactive | inactive | inactive | inactive | inactive | inactive | inactive | inactive
NCC(=O)CCC(=O)O | inactive | inactive | inactive | inactive | inactive |  |  |  | inactive |  | inactive | inactive | 26.6 µM (active) | inactive | inactive | inactive | inactive | inactive | inactive | inactive
CNCCCN1c2ccccc2CCc2ccccc21 | inactive | 4.52 µM (active) | 16 µM (active) | 11.4 µM (active) | inactive |  | inactive | inactive | inactive | inactive | 8.04 µM (active) | 12.7 µM (active) |  | inactive | inactive | inactive | inactive | inactive | inactive | inactive
CC(C)(C)Cl | inactive | inactive | inactive | inactive | inactive |  |  |  | inactive |  | inactive | inactive | inactive | inactive |  | inactive | 64.4 µM (active) | inactive | inactive | inactive
CC1CCC(=O)C1=O (configuration not stated) | inactive | inactive | inactive | inactive | inactive |  |  |  | inactive |  | inactive | inactive | inactive |  | inactive | inactive | inactive | inactive | inactive | inactive
CCCCC(CC)COC(=O)CCCCCCCCC(=O)OCC(CC)CCCC (configuration not stated) | inactive | inactive | inactive | inactive | inactive |  |  |  | inactive |  | inactive | inactive | inactive | inactive | inactive | inactive |  | inactive | inactive | inactive
OC[C@H]1O[C@@H](OCCc2ccc(O)cc2)[C@H](O)[C@@H](O)[C@@H]1O | inactive | inactive | inactive | inactive | inactive |  |  |  | inactive |  | inactive | inactive | inactive | inactive |  | inactive | inactive | inactive | inactive | inactive
CCCCC | inactive | inactive | inactive | inactive | inactive |  |  |  | inactive |  | inactive | inactive | inactive |  | inactive |  |  |  | inactive | 
C[C@H](CCC(=O)O)[C@H]1CC[C@H]2[C@@H]3CC[C@@H]4C[C@H](O)CC[C@]4(C)[C@H]3C[C@H](O)[C@]12C | inactive | inactive | inactive | inactive | inactive |  |  |  | inactive |  | inactive | 68.8 µM (active) | inactive | inactive | inactive | inactive | inactive | inactive | inactive | inactive
C=CC(=O)OCCOCCOCCOCCOC(=O)C=C | 49.2 µM (active) and 48.5 µM (active) | 13.8 µM (active) and 12.1 µM (active) | 8.68 µM (active) and 6.06 µM (active) | 12.3 µM (active) and 9.6 µM (active) | 24.7 µM (active) |  |  |  | 30.4 µM (active) |  | 15.4 µM (active) and 17.1 µM (active) | 15.4 µM (active) and 27.1 µM (active) | inactive | 62 µM [inconclusive] (active) and 61.1 µM [inconclusive] (active) | inactive | inactive |  |  | 61.4 µM (active) | 15.4 µM (active) and 17.1 µM (active)
